Test results from PubChem BioAssay AID687014 (The Scripps Research Institute Molecular Screening Center, 2013).
Among all 370,000 compounds or so, about 6,800 (1.8%) were called active.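 Rule for the calls: active = activation above a cutoff set at the mean of all screened compounds plus 3 SD (cut at about 10% in these data); inactive = the rest.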 The entries come from a sample that favours actives as a whole.

test system: Nuclear hormone receptor DAF-12 (Heterodera glycines), GAL4 fusion; assay: hgDAF-12 GAL4 fusion reporter activation – cell-based, luminescence, HEK293, UAS-luciferase, primary screen (AID 687014); conditions: HEK293 GAL4-hgDAF12 UAS-luciferase reporter, agonist luminescence; at 6.8 µM; stronger effect = higher value; normalized to butyrate control;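 note: 0% = DMSO wells and 100% = sodium butyrate wells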

Compound | activation
O=C(NC1CCCC1)c1cc(-c2ccccc2)on1 | 36.2% (active)
CCN(CC(=O)NCCc1ccccc1)S(=O)(=O)c1ccc(C)cc1 | -0.97% (inactive)
CC(=O)Oc1ccc2c(=O)oc(-c3ccc([N+](=O)[O-])cc3)nc2c1 | 0.03% (inactive)
O=C(NCCc1ccc(F)cc1)c1ccc(S(=O)(=O)N2CCCCC2)cc1 | -1.32% (inactive)
Cc1ccnc(NC(=O)C2CCN(S(=O)(=O)c3c(C)c(C)cc(C)c3C)CC2)c1 | 14.9% (active)
CCN(CC)S(=O)(=O)c1ccc(-c2cn3ccc(C)cc3n2)cc1 | 10.8% (active)
O=C(C(=O)N1CCC(CNS(=O)(=O)Cc2ccccc2)CC1)c1cc2ccccc2o1 | -2.92% (inactive)
O=C(NC1CCCCCCC1)c1cccs1 | 2.58% (inactive)
C[C@H]1[C@H](NC(=O)c2cccc(N(C)C)c2)CC[C@@]23CCCN2C(=O)CCC[C@@H]13 | 4.78% (inactive)
COC(=O)c1ccccc1Oc1c(F)c(F)nc(N2CCOCC2)c1F | -0.09% (inactive)
Fc1cnc(N2CCOCC2)nc1NCc1ccccc1 | -0.76% (inactive)
Cc1ccccc1Nc1nc(-c2cccnc2)cs1 | 17.6% (active)
COc1ccc(CSc2nnc(-c3cccc(C)c3)n2C)cc1 | -0.32% (inactive)
COc1ccc(-c2csc(-c3cccs3)n2)cc1OC | 14.5% (active)
CCC(=O)Nc1ccc2c(c1)C(=O)N(C)[C@@H]1CC[C@@H](CC(=O)NCCc3ccccc3)O[C@H]1CO2 | 0.93% (inactive)
O=C(NC1CCCC1)C1CSCCS(=O)(=O)N1Cc1ccccc1 (configuration not stated) | 2.17% (inactive)
CC(C)CNC(=O)OCc1cn(Cc2ccc(F)cc2)nn1 | 0.8% (inactive)
Cc1ccc(NC(=O)CNCc2ccccn2)cc1S(=O)(=O)N(C)C | 3.01% (inactive)
COC(=O)C1CN(CC(C)C)CCS(=O)(=O)N1Cc1ccc(F)cc1 (configuration not stated) | -3.03% (inactive)
Cc1ccnc(NC(=O)CCNS(=O)(=O)c2ccc(C)c(C)c2)c1 | 17.1% (active)
CCOc1ccc(-n2c(SCC(=O)Nc3cc(C)c(NC(=O)c4ccccc4)cc3OC)nnc2-c2cccs2)cc1 | 7.81% (inactive)
CC(C)CNc1cccc2c1S(=O)(=O)N[C@H](C)CO2 | -0.06% (inactive)
CC(C)CNc1cccc2c1S(=O)(=O)N(Cc1cn(Cc3ccccc3C(F)(F)F)nn1)Cc1ccccc1O2 | -3.87% (inactive)

Compound | activation
O=C(NNC(=O)c1ccc(Cl)cc1Cl)c1cccs1 | 18.7% (active)
COC(=O)[C@H](C(C)C)N1CCc2nnn(Cc3ccc(C)cc3)c2-c2ccccc2S1(=O)=O | 1.86% (inactive)
O=C(CCS(=O)(=O)c1ccccc1)Nc1ccc(Cl)c(Cl)c1 | 5% (inactive)
COc1ccc(CNC(=O)COC(=O)c2sccc2C)cc1OC | 0.76% (inactive)
Fc1ccc(-c2ccc(CNCc3ccccn3)o2)cc1Cl | -0.65% (inactive)
CCCCOCCCNC(=O)C[C@H]1C[C@@]2(C(=O)OC)C(=C[C@H](COCc3ccccc3)O[C@@H]2C)N(Cc2cccc3ccccc23)C1=O | 5.41% (inactive)
CN(C)c1ccc(C=C2C(=O)OC3(CCCC3)OC2=O)cc1 | 11.1% (active)
NC(=O)c1nnsc1-c1ccc(-c2snnc2C(N)=O)cc1 | 2.87% (inactive)
O=C(N/N=C/c1ccoc1)c1ccc(Cl)cc1Cl | 5.04% (inactive)
COC(=O)[C@]12C[C@H](CC(=O)NCc3ccc(C)o3)C(=O)N(CCC3=CCCCC3)C1=C[C@H](C(C)(C)C)O[C@@H]2C | 1.5% (inactive)
COCCCNC(=O)C[C@H]1C[C@@]2(C(=O)OC)C(=C[C@H](C(C)(C)C)O[C@@H]2C)N(Cc2ccc3c(c2)OCO3)C1=O | 1.15% (inactive)
COc1ccc(/C(N)=N/OC(=O)Oc2ccccc2)cc1 | 1.76% (inactive)
S=C1NC(c2ccccc2)=NCN1c1ccc(Br)cc1 | 4.34% (inactive)
COc1cc(OC)cc(-c2cc3ccc(F)cc3cn2)c1 | 8.86% (inactive)
O=Cc1cn(-c2ccccc2)nc1-c1ccccn1 | -0.68% (inactive)
C/C(=N\Nc1nc2ccccc2[nH]1)c1cccs1 | 12.3% (active)
Cc1cccc(Cn2cnc3c(N)c(C)c(C)cc32)c1 | -4.28% (inactive)
CC(=O)Nc1ccc(S(=O)(=O)NC2Cc3ccccc3C2)cc1 | -1.12% (inactive)
COC(=O)Cc1nnn2c1[C@H](C)[C@@H](OC)c1cc(Br)ccc1-2 | 3.49% (inactive)
COc1cccc(N(C)C(=O)[C@@H](C)[C@@H](O)c2ccc3ccccc3c2)c1 | -0.12% (inactive)
Cn1c(NC(=O)c2ccccc2)nc2ccccc21 | 15.2% (active)
CC(Sc1nc2cc(Cl)ccc2s1)C(=O)Nc1ccc2c(c1)OCO2 (configuration not stated) | 7.08% (inactive)
CCOc1ccccc1C(=O)N1CCC[C@@H]1C(=O)N1CCC[C@H]1C(=O)NCc1ccccc1 | -0.69% (inactive)

Compound | activation
CCCCN1CCN(C(=O)c2ccc3c(c2)NC(=O)C(C)(C)O3)CC1 | 1.81% (inactive)
COc1ccc(C(NC(=O)C2CCN(CCCc3ccccc3)CC2)c2cccs2)cc1 (configuration not stated) | -0.24% (inactive)
Cn1c(SCC(=O)c2cccs2)nnc1-c1ccco1 | 1.52% (inactive)
CCSc1ccccc1C(=O)Nc1ccc2c(c1)OCO2 | 3.85% (inactive)
CC(=O)c1ccc(S(=O)(=O)NCC2CCN(C(=O)C(=O)c3cccs3)CC2)cc1 | -0.16% (inactive)
CC(C)Cn1c(SCC(=O)Nc2ccc(Cl)cc2F)nc(O)cc1=O | -0.64% (inactive)
Cc1ccc(-c2nc(C3CCCN(S(=O)(=O)c4ccc(Br)s4)C3)no2)cc1 (configuration not stated) | 1.98% (inactive)
Cc1ccc(NC(=O)c2oc3ccccc3c2C)c([N+](=O)[O-])c1 | 0.32% (inactive)
CN(CC(=O)Nc1c(Cl)cccc1Cl)C(=O)CC1OC(=O)c2ccccc21 (configuration not stated) | -1.08% (inactive)
N#Cc1c(NC(=O)C2CC(Cl)=CCC2C(=O)O)sc2c1CCCCC2 (configuration not stated) | -1.72% (inactive)
COc1ccc(C=C2CCC3C(CCCC34OCCO4)C2=O)cc1 (configuration not stated) | 2.78% (inactive)
N#Cc1c(N)nc2c(c1N)CC(C(F)(F)F)O2 (configuration not stated) | 2.74% (inactive)
CCOc1ccc(NC(=O)N(CCC(C)C)C(C)c2ccco2)cc1 (configuration not stated) | -1.26% (inactive)
CC1CCN(C(=S)c2ccc(-c3ccc(Cl)cc3Cl)o2)CC1 | -2.32% (inactive)
FC(F)(F)c1cccc(NC(=S)OC2CCC23CCC(c2ccccc2)CC3)c1 (configuration not stated) | 2.72% (inactive)
CCCNC(=O)C1CC(=O)N(c2ccc(OCc3ccccc3)cc2)C1 (configuration not stated) | 11% (active)
O=C(NCCCn1ccnc1)c1cc(Br)c(Br)s1 | 1.27% (inactive)
CN1CCc2ccccc2C1Cc1ccccc1NC(=O)c1sc2ccccc2c1Cl (configuration not stated) | 5.85% (inactive)
CNS(=O)(=O)c1ccc(NC(=O)Nc2ccc3c(c2)OCO3)cc1 | 18.5% (active)
Cc1c(C(=O)Nc2ccccc2)sc2nc3n(c(=O)c12)CCCCC3 | 10.5% (active)
CC(C)c1ccc(C=NNc2ccc([N+](=O)[O-])cn2)cc1 | 16.8% (active)
O=C(CSC(=S)N1CCOCC1)c1ccccc1 | 10.7% (active)
COc1ccc2nc(SCC(=O)Nc3c(C)cc(C)cc3C)[nH]c2c1 | -0.27% (inactive)

Compound | activation
O=C(NC(=S)NC1CCS(=O)(=O)C1)c1cccc([N+](=O)[O-])c1 (configuration not stated) | 3.84% (inactive)
COC(=O)C1CN(CCc2ccccc2)CCS(=O)(=O)N1Cc1ccc(F)cc1 (configuration not stated) | 2.5% (inactive)
Cc1ccccc1NC(=O)C1CCN(c2ncccn2)CC1 | 2.53% (inactive)
COc1ccc(C(C)(O)c2nc(-c3cc(F)cc(F)c3)cs2)cc1 (configuration not stated) | -1.7% (inactive)
COC(=O)C[C@@H]1CC[C@@H]2[C@H](COc3ccc(NC(=O)c4cccc(F)c4)cc3C(=O)N2C)O1 | 7.18% (inactive)
Cc1cc(C)c(S(=O)(=O)N2CCC(C(=O)OCc3c(C)noc3C)CC2)c(C)c1 | 1.53% (inactive)
Cc1ccccc1Nc1nc(N)nc(CSc2nnc3ccccn23)n1 | -2.26% (inactive)
COc1ccc(NC(=O)N2CCC(Cc3ccccc3)CC2)cc1 | 1.2% (inactive)
COC(=O)c1cc2c(c3c4ccccc4n(S(=O)(=O)c4cccc(C)c4)c13)C(=O)N(Cc1ccccc1)C2 | 0.97% (inactive)
Cc1ccc(-c2csc(N(Cc3ccco3)C(=O)c3cccs3)n2)cc1 | 4.33% (inactive)
Cc1cc(OC(=O)NCCc2ccc(F)cc2)ccc1F | 0.78% (inactive)
O=c1c(-c2ccccc2)coc2cc(O)ccc12 | 11.4% (active)
FC(F)(F)c1cccc(-c2nc3ccccc3n2C(c2ccccc2)c2nc3ccccc3[nH]2)c1 (configuration not stated) | 10.7% (active)
O=C(CNS(=O)(=O)c1ccccc1F)N1CCN(c2ccccn2)CC1 | 0.61% (inactive)
O=C1CC[C@@H]2CC3(C[C@@H]4CCN1[C@H]24)Nc1cc([N+](=O)[O-])ccc1NC3=NC1CCCCC1 (some centres not stated) | 0.54% (inactive)
O=C(CSc1nnc(-c2cccc(Cl)c2)n1Cc1ccco1)Nc1ccc(OCc2ccccc2)cc1 | -1.62% (inactive)
O=C(CSCc1ccccc1)N1CCc2ccccc21 | 17.5% (active)
COC(=O)c1cccc(Cn2ccc3ccc(-c4ccc5ccn(C(=O)C6CCCCC6)c5c4)cc32)c1 | 3.04% (inactive)
Cc1cc2c(nc1C)CCCN2C | 0.83% (inactive)
O=C(Nc1ccc(Cl)c(Cl)c1)c1ccccc1NC(=O)C1CC=CCC1C(=O)O (configuration not stated) | 15.7% (active)
COC(=O)C1=C(C)NC(=S)NC1c1ccc(OC)cc1 (configuration not stated) | 0.66% (inactive)
Cc1cc(F)ccc1N1CCC(N2CCN(C)C(CCO)C2)CC1 (configuration not stated) | 1.51% (inactive)
CCC(C(=O)NC(C)(C)C)n1c(-c2ccccc2)nc2ccccc21 (configuration not stated) | 0.22% (inactive)
